In PMC4336329 (PLoS ONE, 2015):
Out of some 310,000 compounds screened, about 14,000 (4.5%) showed an effect of 50% or more. Effects have a minus sign here. This is one part of a sample in which strong results are shown more often than they occur.

Target: human ether-à-go-go-related gene (hERG) potassium channel (human, UniProt Q12809)
Assay: primary screen, population patch clamp on CHO cells stably expressing hERG; higher = less effect of the substance
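Further: peak tail current of the secondary pulse compared with the same well before compound.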

human ether-à-go-go-related gene (hERG) potassium channel, sequence (Q12809 whole entry, looked up): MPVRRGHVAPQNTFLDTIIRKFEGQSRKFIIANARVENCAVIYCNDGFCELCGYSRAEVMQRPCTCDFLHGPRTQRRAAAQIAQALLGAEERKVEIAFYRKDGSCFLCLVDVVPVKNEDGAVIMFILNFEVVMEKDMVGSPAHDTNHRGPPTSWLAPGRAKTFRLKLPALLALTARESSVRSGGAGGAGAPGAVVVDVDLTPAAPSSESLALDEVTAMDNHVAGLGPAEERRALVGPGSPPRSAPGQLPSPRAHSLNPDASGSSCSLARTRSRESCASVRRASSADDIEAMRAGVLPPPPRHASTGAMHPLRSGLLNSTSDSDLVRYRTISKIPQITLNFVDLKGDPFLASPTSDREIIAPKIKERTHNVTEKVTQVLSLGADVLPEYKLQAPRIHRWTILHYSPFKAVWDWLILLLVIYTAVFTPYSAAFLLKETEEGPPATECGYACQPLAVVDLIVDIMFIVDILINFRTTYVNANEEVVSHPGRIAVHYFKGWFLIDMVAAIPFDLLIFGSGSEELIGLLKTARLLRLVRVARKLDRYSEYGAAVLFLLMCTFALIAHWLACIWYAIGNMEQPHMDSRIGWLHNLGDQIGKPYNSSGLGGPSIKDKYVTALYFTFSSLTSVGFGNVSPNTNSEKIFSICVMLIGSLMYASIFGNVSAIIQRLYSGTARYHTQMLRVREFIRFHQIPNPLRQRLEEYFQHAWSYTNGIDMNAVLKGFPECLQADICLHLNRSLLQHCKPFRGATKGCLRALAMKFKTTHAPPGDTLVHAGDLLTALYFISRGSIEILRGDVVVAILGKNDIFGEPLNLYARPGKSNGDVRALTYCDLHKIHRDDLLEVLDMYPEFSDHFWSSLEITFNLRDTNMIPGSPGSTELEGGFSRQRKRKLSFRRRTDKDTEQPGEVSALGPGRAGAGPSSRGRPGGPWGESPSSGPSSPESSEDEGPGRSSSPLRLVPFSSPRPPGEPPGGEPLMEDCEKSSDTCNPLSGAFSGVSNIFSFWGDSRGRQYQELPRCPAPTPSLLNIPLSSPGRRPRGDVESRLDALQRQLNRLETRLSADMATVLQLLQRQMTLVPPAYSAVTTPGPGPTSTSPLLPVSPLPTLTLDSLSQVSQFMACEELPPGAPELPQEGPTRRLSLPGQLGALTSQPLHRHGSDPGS

**Q.** For `CCOc1cc2[nH]c(=O)n(CCCC(=O)NCc3ccco3)c(=O)c2cc1OCC`, which “hERG current change (%, negative = inhibition) at 10uM” value is on record?
**A.** 5.83%

**Q.** `CC1=C(C(=O)Nc2ccccc2C(=O)NCCCOC(C)C)SCCO1` was tested. Which “hERG current change (%, negative = inhibition) at 10uM” value did it give?
**A.** 14%

**Q.** `CCC(=O)N1CCN(c2nc(-c3ccc(Cl)cc3)cs2)CC1` was tested. Which “hERG current change (%, negative = inhibition) at 10uM” value did it give?
**A.** -25%

**Q.** With `CCOc1cc(CN2CCc3c([nH]c4ccccc34)C2)ccc1OC` as the compound, how does the “hERG current change (%, negative = inhibition) at 10uM” value read?
**A.** -19%

**Q.** How did the “hERG current change (%, negative = inhibition) at 10uM” value turn out when `COc1ccc(CCn2c(N3CCOCC3)nc3c2c(=O)[nH]c(=O)n3C)cc1` was run?
**A.** -15.5%

**Q.** With `CCOC(=O)CC(NC(=O)Cc1ccccc1)c1ccccc1Cl` (centres unmarked) as the compound, how does the “hERG current change (%, negative = inhibition) at 10uM” value read?
**A.** 1.83%

**Q.** For `Cc1c(Br)c(C(F)(F)F)nn1CC(=O)NCc1ccccc1`, which “hERG current change (%, negative = inhibition) at 10uM” value is on record?
**A.** 31.8%

**Q.** For `C=CCNCCCCOc1ccc(Br)cc1C.O=C(O)C(=O)O`, which “hERG current change (%, negative = inhibition) at 10uM” value is on record?
**A.** -41%

**Q.** `CCC1(c2ccccc2)NC(=O)N(CC(=O)Nc2ccccc2C(=O)NC2CC2)C1=O` (centres unmarked) was tested. Which “hERG current change (%, negative = inhibition) at 10uM” value did it give?
**A.** -7.31%

**Q.** Which “hERG current change (%, negative = inhibition) at 10uM” value does the source give for `CCc1ccc(NC(=O)CSc2nc3ccccc3c(=O)n2CCCC(=O)NCCCN2CCOCC2)cc1` here?
**A.** -66.6%

**Q.** How did the “hERG current change (%, negative = inhibition) at 10uM” value turn out when `CC1CC(C)(C)NC(=S)N1CC(=O)NCc1ccc(F)cc1` (centres unmarked) was run?
**A.** 0.792%

**Q.** With `COc1ccccc1/C=N/Nc1nccnc1Cl` as the compound, how does the “hERG current change (%, negative = inhibition) at 10uM” value read?
**A.** -11.5%

**Q.** How did the “hERG current change (%, negative = inhibition) at 10uM” value turn out when `CCOC(=O)C1CCCN(S(=O)(=O)c2ccc3c(c2)CC(C)N3C(=O)C2CC2)C1` (centres unmarked) was run?
**A.** 9.65%

**Q.** With `Cc1oc(-c2ccccc2F)nc1CN1CCC(C(=O)NCc2cccs2)CC1` as the compound, how does the “hERG current change (%, negative = inhibition) at 10uM” value read?
**A.** -63.7%

**Q.** With `Cc1cccc(N2CCN(C(=O)Cn3cccc3)CC2)c1C` as the compound, how does the “hERG current change (%, negative = inhibition) at 10uM” value read?
**A.** 2.77%

**Q.** With `O=C(c1cccc(Br)c1)N1CCN(c2ccccn2)CC1` as the compound, how does the “hERG current change (%, negative = inhibition) at 10uM” value read?
**A.** -4.19%

**Q.** Which “hERG current change (%, negative = inhibition) at 10uM” value does the source give for `Cc1cccc(OCC(O)CN2CCc3ccccc3C2)c1.Cl` (centres unmarked) here?
**A.** -38%

**Q.** Which “hERG current change (%, negative = inhibition) at 10uM” value does the source give for `CCN(CC(=O)Nc1ccc(NC(C)=O)cc1)C(=O)/C=C/c1ccc2c(c1)OCO2` here?
**A.** 0.823%

**Q.** Which “hERG current change (%, negative = inhibition) at 10uM” value does the source give for `CN(CC(=O)Nc1ccccc1Cl)C(=O)CN1C(=O)NC(c2ccccc2)(c2ccccc2)C1=O` here?
**A.** -66.8%

**Q.** Which “hERG current change (%, negative = inhibition) at 10uM” value does the source give for `CCN(CC(=O)NCc1ccc(Cl)cc1)C(=O)CSc1cccc(C(F)(F)F)c1` here?
**A.** -23.3%

**Q.** How did the “hERG current change (%, negative = inhibition) at 10uM” value turn out when `CCOC(=O)C(Cc1ccccc1)(NC(C)=O)C(=O)OCC` was run?
**A.** 7.61%

**Q.** `Cc1cc2cc(CNC(=O)Cc3ccc([N+](=O)[O-])cc3)ccc2[nH]1` was tested. Which “hERG current change (%, negative = inhibition) at 10uM” value did it give?
**A.** -50.7%

**Q.** For `C=CCNC(=O)C1CC2Cn3c(nc4cc(Cl)c(Cl)cc43)C2N1C` (centres unmarked), which “hERG current change (%, negative = inhibition) at 10uM” value is on record?
**A.** -35.4%

**Q.** With `CC(C)Oc1cccc(C(=O)C2CCCN(Cc3ccc(Oc4ncccn4)cc3)C2)c1` (centres unmarked) as the compound, how does the “hERG current change (%, negative = inhibition) at 10uM” value read?
**A.** -62.6%

**Q.** With `O=C(CCN1CCN(Cc2ccccc2)CC1)Nc1cccc(Cl)c1` as the compound, how does the “hERG current change (%, negative = inhibition) at 10uM” value read?
**A.** -70.6%

**Q.** Which “hERG current change (%, negative = inhibition) at 10uM” value does the source give for `COc1cccc(Cn2cccc(NC(=O)Nc3cccc(C#N)c3)c2=O)c1` here?
**A.** 6.1%

**Q.** `Cc1ccc(N2CCN(C3=NC(=O)/C(=C\c4cn[nH]c4-c4ccccc4)S3)CC2)cc1` was tested. Which “hERG current change (%, negative = inhibition) at 10uM” value did it give?
**A.** 2.07%

**Q.** Which “hERG current change (%, negative = inhibition) at 10uM” value does the source give for `CCOC(=O)c1[nH]cnc1C(=O)Nc1ccccc1OC` here?
**A.** -2.79%

**Q.** For `O=C(O)/C=C\C(=O)O.c1ccc(C(OCCN2CCN(c3ncccn3)CC2)c2ccccc2)cc1`, which “hERG current change (%, negative = inhibition) at 10uM” value is on record?
**A.** -65.9%

**Q.** With `CCN(Cc1ccccc1)C(=O)c1c(-c2ccccc2Cl)noc1C` as the compound, how does the “hERG current change (%, negative = inhibition) at 10uM” value read?
**A.** -9.34%

**Q.** `CN1CCN(Cc2cccc(Oc3ccc(Cl)cc3)c2)CC1` was tested. Which “hERG current change (%, negative = inhibition) at 10uM” value did it give?
**A.** 1.98%

**Q.** `Cc1ccc(S(=O)(=O)N2CCN(c3ccc(C(F)(F)F)cc3[N+](=O)[O-])CC2)cc1` was tested. Which “hERG current change (%, negative = inhibition) at 10uM” value did it give?
**A.** -30.8%

**Q.** Which “hERG current change (%, negative = inhibition) at 10uM” value does the source give for `Fc1ccc(C2c3[nH]c4ccccc4c3CCN2Cc2cccn2-c2ncccn2)cc1` (centres unmarked) here?
**A.** -52.2%

**Q.** For `COc1ccc(OCC(=O)Nc2ccc3c(c2)nc(CCN2CCN(C)CC2)n3C)cc1`, which “hERG current change (%, negative = inhibition) at 10uM” value is on record?
**A.** -8.47%

**Q.** For `COc1ccccc1NC(=O)c1nnn(Cc2ccccc2)c1NC(C)=O`, which “hERG current change (%, negative = inhibition) at 10uM” value is on record?
**A.** 2.36%

**Q.** `Cc1cc(=O)oc2cc(OCC(=O)OCC(=O)N(CCC#N)c3ccccc3)ccc12` was tested. Which “hERG current change (%, negative = inhibition) at 10uM” value did it give?
**A.** 6.04%

**Q.** `COc1ccc(CN2CCN(S(=O)(=O)c3ccc(F)cc3)CC2)c(OC)c1OC.O=C(O)C(=O)O` was tested. Which “hERG current change (%, negative = inhibition) at 10uM” value did it give?
**A.** -23.4%

**Q.** With `Cc1cccc(Cn2c(N3CCCCC3C)nc3c2c(=O)[nH]c(=O)n3C)c1` (centres unmarked) as the compound, how does the “hERG current change (%, negative = inhibition) at 10uM” value read?
**A.** -57%

**Q.** `Cc1ccc(S(=O)(=O)N/N=C/c2ccccc2O)cc1` was tested. Which “hERG current change (%, negative = inhibition) at 10uM” value did it give?
**A.** 12.9%

**Q.** `N#Cc1ccc(N2CCOCC2)c([N+](=O)[O-])c1` was tested. Which “hERG current change (%, negative = inhibition) at 10uM” value did it give?
**A.** -21.7%

**Q.** `O=C(CSc1nc(=O)n(CCCN2CCOCC2)c2c1CCCC2)Nc1ccc(Cl)cc1` was tested. Which “hERG current change (%, negative = inhibition) at 10uM” value did it give?
**A.** -77.7%

**Q.** How did the “hERG current change (%, negative = inhibition) at 10uM” value turn out when `COc1cc(N2C(=O)CC3(CCCC3)CC2=O)cc(OC)c1OC` was run?
**A.** 4.04%

**Q.** For `CC1CC(OCC(O)CN2CCOCC2)CC(C)(C)C1.Cl` (centres unmarked), which “hERG current change (%, negative = inhibition) at 10uM” value is on record?
**A.** 1.1%

**Q.** Which “hERG current change (%, negative = inhibition) at 10uM” value does the source give for `Cc1ccccc1-c1nc(CN2CCC(C(=O)O)CC2)c(C)o1` here?
**A.** -18.6%
